Assay results published in PubChem BioAssay.
Results filed as inconclusive are left out. Active and inactive are the calls of the source. Unless noted, no rule for the calls is given here.

What was measured:
[1] = stimulators of insulin release from INS-1E, primary screen, cell-based, 5 mM glucose, NPC library (AID 1117329;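 active = compound raises insulin release from rat beta cells at 5 mM glucose, no numeric limit stated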); settings: rat INS-1E insulin secretion, at 10 µM, stronger effect = higher value
[2] = growth inhibition of GSK3B-pretreated HCT116 cells – cell-based, CellTiter-Glo, 0.2 to 20 µM (AID 1117336;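 active = compounds lowering colon cancer cell viability after pretreatment blocking the GSK3B kinase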); settings: HCT116 viability after GSK3B inhibitor, at 20 µM, stronger effect = higher value
[3] = inhibition of endothelial tube formation, primary screen, imaging, VEGF stimulated, CD31 staining, tube area, NPC library (AID 1117340;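 active = compound that reduces growth-factor-driven endothelial tube area in a mixed cell culture, no cutoff stated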); settings: VEGF-stimulated ADSC/ECFC co-culture, at 10 µM, stronger effect = higher value
[4] = glucagon-like peptide 1 release enhancers, primary assay, NCI-H716 cell line, NPC library (AID 1117341;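 active = compound raises GLP1 secretion from the human gut endocrine cells, with no numeric limit stated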); settings: NCI-H716 cells, at 10 µM, stronger effect = higher value
[5] = HCT116 colon cancer cell growth inhibition, primary screen, CellTiter-Glo luminescence, NPC library (AID 1117342;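 active = compounds that lower survival of HCT116 colon cancer cells in the luminescence readout, no numeric limit stated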); settings: at 20 µM (top of the series)
[6] = CellTiter-Glo luminescent readout of SW480 viability loss, NPC library primary (AID 1117343;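 active = compounds that lower viability of the colon cancer cells in the luminescence readout, with no numeric limit stated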); settings: CellTiter-Glo luminescence; at 20 µM (top of the series)
[7] = decreased DLD-1 cellular survival, CellTiter-Glo luminescent readout, NPC compound collection, primary HTS (AID 1117346;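 active = compounds that lower survival of DLD-1 colon cancer cells in the luminescence readout, no cutoff given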); settings: DLD-1 viability, CellTiter-Glo luminescence; at 20 µM (top of the series)
[8] = modulation of C. elegans fzo-1 (AID 1259413);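 also: fzo-1 mutant C. elegans worms in liquid wells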; settings: C. elegans fzo-1 modulator screen, mean read-out; stronger effect = higher value
[9] = differential killing of epithelial or mesenchymal cells, primary screen, imaging, PC-3E GFP, TEM4-18 mCherry, co-culture (AID 1345086;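 active = compounds killing one labelled cell type while sparing the other, by normalised counts and ratio limits, not self-fluorescent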;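 as to all read-outs here: cells exposed to compound for 72 h before imaging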;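 as to red/green cell ratio (normalised): normalised mesenchymal count divided by normalised epithelial count so high means epithelial killing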); settings: imaging cell counts, at 1 µM; for red/green cell ratio (normalised): actives lie on both sides, counts scaled to control wells, 1 = unselective
[10] = growth inhibition of DIPG glioma cells, dose response, cell-based, SU-DIPG-XIII, MIPE4.0, CellTiter-Glo, qHTS (AID 1347061; cut-off not given, nearly all actives have AC50 up to about 37 µM;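 also: cells exposed to compound for 48 hours before readout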); settings: SU-DIPG-XIII viability, CellTiter-Glo ATP luminescence
[11] = growth inhibition of DIPG glioma cells, dose response, cell-based, JHH-DIPG-1, MIPE4.0, CellTiter-Glo, qHTS (AID 1347062; cut-off not given, nearly all actives have AC50 up to about 27 µM;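 as to AC50: cells exposed to compound for two days before readout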); settings: JHH-DIPG-1 viability, CellTiter-Glo ATP luminescence
[12] = growth inhibition of DIPG glioma cells, dose response, cell-based, SU-DIPG-XVII, MIPE5.0, CellTiter-Glo, qHTS (AID 1347060; cut-off not given, nearly all actives have AC50 up to about 26 µM); settings: SU-DIPG-XVII viability, CellTiter-Glo ATP luminescence
[13] = growth inhibition of DIPG glioma cells, dose response, cell-based, SU-DIPG-IV, MIPE4.0, CellTiter-Glo, qHTS (AID 1347063; cut-off not given, nearly all actives have AC50 up to about 30 µM;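 also: compound exposure lasted 48 hours before the viability readout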); settings: SU-DIPG-IV viability, CellTiter-Glo ATP luminescence
[14] = growth inhibition of DIPG glioma cells, dose response, cell-based, SU-DIPG-XIII, MIPE5.0, CellTiter-Glo, qHTS (AID 1347064; cut-off not given, nearly all actives have AC50 up to about 23 µM); settings: SU-DIPG-XIII viability, CellTiter-Glo ATP luminescence
[15] = system: Aerobactin synthetase IucA (Klebsiella pneumoniae); assay: IucA aerobactin synthetase inhibitors, biochemical, Tocris library, absorbance (AID 1345561); settings: purified IucA enzyme assay, absorbance (OD) read-out; stronger effect = lower value;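 tested at 8 µM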;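 also: 100% = enzyme without compound and 0% = no enzyme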
[16] = measured here: epithelial PC-3E GFP cell survival
[17] = measured here: mesenchymal TEM4-18 mCherry cell survival

| SMILES | insulin secretion stimulation [1] | viability decrease [2] | tube area decrease [3] | GLP1 secretion stimulation [4] | inhibition of viability [5] | viability decrease (inhibition) [6] | viability decrease (inhibition) [7] | mean signal [8] | red/green cell ratio (normalised) [9] | normalised cell number [9, 16] | normalised cell number [9, 17] | outcome [10] | outcome [11] | outcome [12] | AC50 [10] | outcome [13] | outcome [14] | AC50 [11] | AC50 [13] | remaining activity [15] |
| --- | --- | --- | --- | --- | --- | --- | --- | --- | --- | --- | --- | --- | --- | --- | --- | --- | --- | --- | --- | --- |
| CN(C/C=C/C#CC(C)(C)C)Cc1cccc2ccccc12 | 3.2% (inactive) | 84.2% (active) | 5.2% (inactive) | -3.9% (inactive) | 82.6% (active) | 121% (active) | 70.1% (active) | 221 (inactive) | 1.03 (inactive) | 1.32 | 1.37 | inactive | inactive |  |  |  |  |  |  |  |
| CN1CCC(=C2c3ccccc3CCc3sccc32)CC1 | 6.65% (inactive) | 47.1% (inactive) | 28.1% (inactive) | 5.3% (inactive) | 20.1% (inactive) | 103% (active) | 26.9% (inactive) | 277 (inactive) | 0.85 (inactive) | 1.11 | 0.94 |  |  | inactive | 16.6 µM (active) |  |  |  |  |  |
| Nc1ccn([C@H]2CC[C@@H](CO)O2)c(=O)n1 | -0.3% (inactive) | 6.9% (inactive) | -2.2% (inactive) | 1.4% (inactive) | -1.1% (inactive) | -0.9% (inactive) | 8.55% (inactive) | 305 (inactive) | 0.76 (inactive) | 1.16 | 0.88 |  |  |  |  | inactive |  |  |  |  |
| CNNCc1ccc(C(=O)NC(C)C)cc1 | 0.5% (inactive) | -8.6% (inactive) | 0.7% (inactive) | -0.6% (inactive) | -1.9% (inactive) | 5.8% (active) | -10.5% (inactive) | 227 (inactive) | 1.09 (inactive) | 0.95 | 1.03 | inactive | inactive | inactive |  |  | inactive |  |  |  |
| O=C1CCc2ccc(OCCCCN3CCN(c4cccc(Cl)c4Cl)CC3)cc2N1 | 3.7% (inactive) | 95% (active) | 3.8% (inactive) | 10.2% (inactive) | 99.4% (active) | 112% (active) | 89.5% (active) | 231 (inactive) | 0.72 (inactive) | 1.31 | 0.94 | inactive | inactive |  |  |  |  |  |  |  |
| CC(C)[C@H](N)C(=O)OCCOCn1cnc2c(=O)[nH]c(N)nc21 | 4.1% (inactive) | 4.4% (inactive) | -8.9% (inactive) | 2.5% (inactive) | -1% (inactive) | 4.3% (inactive) | -6.2% (inactive) | 266 (inactive) | 0.91 (inactive) | 1.13 | 1.03 | inactive | inactive | inactive |  | inactive | inactive |  |  |  |
| COc1cc2nc(N3CCN(C(=O)C4COc5ccccc5O4)CC3)nc(N)c2cc1OC (stereo not given) | -0.7% (inactive) | 100% (active) | 85.3% (active) | 25.7% (active) | 101% (active) | 142% (active) | 103% (active) | 219 (inactive) | 0.65 (inactive) | 1.28 | 0.83 | inactive |  |  |  |  |  |  |  |  |
| Nc1nc2c(ncn2COC(CO)CO)c(=O)[nH]1 | 0% (inactive) | -10.4% (inactive) | -6.4% (inactive) | -2% (inactive) | 4.7% (inactive) | -10.2% (inactive) | -8.6% (inactive) | 268 (inactive) | 1.03 (inactive) | 1.04 | 1.07 |  |  | inactive |  |  |  | 16.6 µM (active) | 20.9 µM (active) |  |
| O=C1CC2(CCCC2)CC(=O)N1CCNCC1COc2ccccc2O1 (stereo not given) | 5% (inactive) | -32% (inactive) | -4.9% (inactive) | -2.3% (inactive) | 25.7% (inactive) | 14.5% (inactive) | -5.7% (inactive) | 200 (inactive) |  |  |  |  |  |  |  |  |  |  |  | 96.6% (inactive) |
| COc1cc(OC)c(C(=O)CCCN2CCCC2)c(OC)c1 | -1% (inactive) | -39.3% (inactive) | 17.2% (inactive) | 0.3% (inactive) | -8% (inactive) | 0.7% (inactive) | -31.7% (inactive) | 255 (inactive) | 0.81 (inactive) | 1.24 | 1 | inactive | inactive | inactive |  | inactive | inactive |  |  |  |
| CCCOc1ccc(C(=O)OCCN(CC)CC)cc1N | 1.5% (inactive) | 47.8% (inactive) | -3.5% (inactive) | -1% (inactive) | 74.2% (active) | 36% (inactive) | 90.1% (active) | 287 (active) | 1.08 (inactive) | 1.2 | 1.3 |  | inactive | inactive |  | inactive | inactive |  |  |  |
| Nc1nnc(-c2cccc(Cl)c2Cl)c(N)n1 | -0.4% (inactive) | -5.8% (inactive) | 9.4% (inactive) | -4.7% (inactive) | 9.7% (inactive) | 29.2% (inactive) | -4.7% (inactive) | 281 (inactive) | 0.86 (inactive) | 1.05 | 0.91 | inactive |  | inactive |  |  | inactive |  |  |  |
| Nc1[nH]c(=O)ncc1F | -1.8% (inactive) | -5.1% (inactive) | -15.9% (inactive) | 2.3% (inactive) | -15.1% (inactive) | -13.1% (inactive) | -0.9% (inactive) | 243 (inactive) | 1.01 (inactive) | 0.89 | 0.9 |  |  | inactive |  |  | inactive |  |  |  |
